# Data as given in the supplement of paper PMC10338343.
# ± gives the standard deviation.
# Legend:
# [1] = test system: MILI (PIWIL2) piRISC loaded with piRNA #1 (26 nt); assay: pre-steady-state target cleavage rate (min^-1); guide: piRNA #1 5'p-UGAGGUAGUAGGUUGUAUAGUAUCCA; higher = faster piRNA-guided slicing of the target; details: auxiliary factor: 500 nM mouse GTSF1
# Outline: (§1)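 Using HEPES–potassium acetate buffer at 33 °C, 1 nM active affinity-purified piRISC with a single synthetic guide was mixed with 0.1 nM transcribed, DNA-blocked target RNA library for 0–8 or 0–960 min, with or without 500 nM GTSF1 partner protein. Uncleaved targets were sequenced and normalised to depth and to weakly complementary targets, and three trials were pooled with k3 capped at 0.0001 min^-1. A burst-and-steady-state fit gave the pre-steady-state cleavage rate.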
# [2] = test system: EfPiwi piRISC loaded with piRNA #1 (26 nt); assay: pre-steady-state target cleavage rate (min^-1); auxiliary factor: 500 nM Ephydatia muelleri Gtsf1; guide: piRNA #1 5'p-UGAGGUAGUAGGUUGUAUAGUAUCCA; MIWI and MILI are mouse PIWI proteins and EfPiwi is from a freshwater sponge; tags in brackets are library labels; higher = faster piRNA-guided slicing of the target
# Outline: as §1
Sequence,pre-steady-state target cleavage rate [1],pre-steady-state target cleavage rate [2]
GGAGACCUAUCAUUACAACCUACUACCUCA,0.0146 ± 0.0049,0.00563 ± 0.0035
GGAGAGGAUACUAUACCAACCUACUACCUCA,0.0443 ± 0.0084,0.00837 ± 0.0039
GGAGUGGAUACUAUACAACCUACUAACUCA,0.018 ± 0.005,0.00991 ± 0.0043
GGAGUGGAUACUAUACAACCUACUACCUA,0.103 ± 0.014,0.249 ± 0.092
GGAGACCUUACUAUACAACGUACUACCUCA,0.0177 ± 0.0026,0.00318 ± 0.0019
GGAGACGACACUAUACAACCUACUACCUCA,0.214 ± 0.025,0.114 ± 0.038
GGAGAGCAUACUAUACAACGUACUACCUCA,0.0213 ± 0.003,0.00394 ± 0.0014
GGAGACCUAACUAUACGACCUACUACCUCA,0.0254 ± 0.011,0.00758 ± 0.0045
GGAGUGGAUACUAAACUACCUACUACCUCA,0.172 ± 0.011,0.00956 ± 0.0047
GGAGUGGAUACUAACAACCUACUACCUCA,0.183 ± 0.011,0.00566 ± 0.0038
GGAGACCUAACAAUACAUCCUACUACCUCA,0.191 ± 0.031,0.00431 ± 0.0035
GGAGUGGAUACUAUAUAACCUACUACCUCA,0.191 ± 0.0088,0.117 ± 0.045
GGAGACGAUACUUUACAACCUAGUACCUCA,0.0601 ± 0.017,0.00252 ± 0.0017
GGAGUGGAUACUACUACAACCUACUACCUCA,0.193 ± 0.012,0.114 ± 0.038
GGAGACCAUACAAUACUACCUACUACCUCA,0.158 ± 0.019,0.00374 ± 0.0037
GGAGACCUAUGAUCACAACCUACUACCUCA,0.00534 ± 0.0024,0.00429 ± 0.0038
GGAGUGGAUACUAUACAUCCUACUAGCUCA,0.0444 ± 0.0086,0.00367 ± 0.0024
GGAGACGAUACUAUACAACCUACAACCUCA,0.142 ± 0.019,0.00407 ± 0.0013
GGAGACGAUACUAUACAAGCUACUACGUCA,0.205 ± 0.032,0.00352 ± 0.0014
GGAGAGGAUACUAUACAAGCUACUACCUGA,0.111 ± 0.015,0.00442 ± 0.0019
GGAGAGGAUACAUACAACCUACUACCUCA,0.137 ± 0.016,0.0103 ± 0.005
GGAGACCUAACUAUCACAACCUACUACCUCA,0.085 ± 0.025,0.00495 ± 0.0033
GGAGACGAUACUAUACAACCUACUACCUGA,0.132 ± 0.02,0.0064 ± 0.002
GGAGAGGAUACUAUACAACCUACUACCUCCA,0.152 ± 0.011,0.142 ± 0.054
GGAGUGGAUCCUAUACAACCUACUACCUCA,0.156 ± 0.027,0.111 ± 0.058
GGAGACCUAUGAAUCACAACCUACUACCUCA,0.0111 ± 0.0034,0.00389 ± 0.0034
GGAGACGAUUCUAUACAACGUACUACCUCA,0.0237 ± 0.0031,0.00356 ± 0.0021

Sequence,pre-steady-state target cleavage rate [1],pre-steady-state target cleavage rate [2]
GGAGACCAUACUAUACAACCUACUAACUCA,0.0993 ± 0.021,0.00957 ± 0.0048
GGAGAGGAUACUAUUCAACCUACUAGCUCA,0.063 ± 0.014,0.00239 ± 0.0015
GGAGACGAUGACUAUACAACCUACUACCUCA,0.151 ± 0.02,0.11 ± 0.039
GGAGACCAGUACUAUACAACCUACUACCUCA,0.177 ± 0.021,0.0152 ± 0.0063
GGAGACCAUAAUAUACAACCUACUACCUCA,0.0982 ± 0.013,0.0856 ± 0.03
GGAGACCUUACUAUACAACCUACUACCUCC [g2:g22:cont:t1C],0.172 ± 0.017,0.0065 ± 0.0027
GGAGAGGAUACUAUACAACCUACUACCGCA,0.0764 ± 0.015,0.00593 ± 0.0021
GGAGACCUUACUAUACAUCCUAGUACCUCA,0.0856 ± 0.018,0.00256 ± 0.0016
GGAGUCGAUACUAUACAACCUACUACCUCA,0.18 ± 0.013,0.106 ± 0.034
GGAGAGGAUACUAUUCAACCUACUACGUCA,0.0602 ± 0.0084,0.00309 ± 0.0023
GGAGACGUUACUAUACAACCUACUACGUCA,0.0772 ± 0.016,0.00396 ± 0.0018
GGAGUGGAUACUAUACAACCAACUAGCUCA,0.00229 ± 0.0021,0.00337 ± 0.0015
GGAGACCUUACUAUACAUCCUACUACCUGA,0.195 ± 0.033,0.00345 ± 0.0024
GGAGACCAUACUAUACAACUUACUACCUCA,0.0165 ± 0.0023,0.00338 ± 0.0027
GGAGACCAUACUAUAGCAACCUACUACCUCA,0.191 ± 0.016,0.00736 ± 0.0044
GGAGACCUAACUAUACAACCUACUACGUGA,0.0518 ± 0.018,0.0069 ± 0.0046
GGAGACCUAAUUAUACAACCUACUACCUCA,0.0979 ± 0.011,0.0144 ± 0.0065
GGAGUGGAUACUAUACAACCUACUACCUAA,0.105 ± 0.014,0.151 ± 0.054
GGAGUGGUUUCUAUACAACCUACUACCUCA,0.148 ± 0.0079,0.00603 ± 0.0034
GGAGUGGAUACUAUACAACCUACUAACCUCA,0.133 ± 0.014,0.00634 ± 0.0027
GGAGAGGAUUACUAUACAACCUACUACCUCA,0.132 ± 0.0095,0.0829 ± 0.03
GGAGAGGAUACAUUACAACCUACUACCUCA,0.148 ± 0.012,0.007 ± 0.0035
GGAGACGAUACUAUACAACCCACUACCUCA,0.0178 ± 0.0039,0.00638 ± 0.0022
GGAGACCUAACUUUACAACCUACUACCUCA,0.109 ± 0.025,0.00631 ± 0.0034
GGAGACCUAUCUAUACAACAUACUACCUCA,0.0382 ± 0.0074,0.00529 ± 0.0038
GGAGAGGAUACUAUACAACCUGACUACCUCA,0.00367 ± 0.0024,0.00442 ± 0.0022
GGAGAGGUUACAAUACAACCUACUACCUCA,0.181 ± 0.014,0.00504 ± 0.0035
